High-throughput results as filed in PubChem.
In the library only some 17% were active in any assay of this set; here they are far more common.
DT40 TDP1 CPT = DT40-hTDP1 cell growth loss with CPT; chicken DT40 Tdp1-/-;hTDP1 cells + 20 nM CPT, ATP luminescence, 48 h; Potency, µM (series often up to 46.2 µM), without a hit: at the top dose activity change, negative = growth inhibition, hits mostly inhibitors; 12% of 420,000 active; AID 686979; further: on the % scale 0 is the no-effect control and ±100 the full control effect; nearly all actives have a fitted effect of over 55% in size
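Chicken DT40 Tdp1-/- cells complemented with human TDP1, 400 cells/well, exposed to compounds plus 20 nM camptothecin for at least 48 h at 37 C; viability read as ATP content by CellTiter-Glo luminescence.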
TDP1 inh = TDP1 (human) enzyme inhibition | Potency, µM (highest dose often 130 µM), inactives show at the highest dose activity change, negative = inhibition, actives largely listed as inhibitors | recombinant TDP1, AlphaScreen DNA substrate cleavage | 0.28% of 350,000 active | Q9NUW8; further: on the % scale 0 is the no-effect control and ±100 the full control effect; nearly all actives have a fitted effect of over 40% in size
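Steps: enzyme plus compound, 15 min RT; add biotin/phosphotyrosine-FITC oligonucleotide (15 nM final), react 5 min; add donor/acceptor beads (10 ug/ml final), 10 min; read AlphaScreen. Tdp1 at 1 nM final.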
TDP1 cell noCPT = qHTS for Inhibitors of human tyrosyl-DNA phosphodiesterase 1 (TDP1): qHTS in cells in absence of CPT; 15% of 420,000 active; Potency, µM (doses to about 46.2 µM), inactives show top-dose activity change, negative = growth inhibition, usual class: inhibitors; DT40 Tdp1-/- hTDP1 cells, no CPT, ATP luminescence, 48 h; AID 686978, 2013; further: on the % scale 0 is the no-effect control and ±100 the full control effect; nearly all actives have a fitted effect of over 55% in size
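DT40 Tdp1-/-;hTDP1 cells, no CPT (DMSO vehicle only), 400 cells/well; compounds pin-transferred; ≥48 hr, 37 °C; CellTiter-Glo 30 min RT dark, luminescence read.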
ClpP mod = qHTS Assay for Activators of ClpP; ATP-dependent Clp protease proteolytic subunit (Bacillus subtilis (strain 168)), P80244; purified B. subtilis ClpP, FRET peptide cleavage, 20 min; Potency, µM (top dose mostly 57.5 µM), for the others: top-dose activity change, negative = active; 1.9% of 340,000 active; active means well fitted falling curve with a large enough effect; inconclusive means small, poorly fitted or top-dose-only effect; inactive means no such curve, though single readings can be large or run the other way; further: the source files actives as falling curves though it sought activators and does not explain the sign; nearly all actives have a fitted effect of over 65% in size
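Purified B. subtilis ClpP, 10 microg/mL final in Tris/HCl pH8 with KCl, BSA, glycerol and Tween-20, cleaved an Abz/nitrotyrosine-quenched decapeptide. Fluorescence (ex 320, em 430) was read at 0 and 20 min at room temperature. Delta was normalized to 5.8 microM ADEP and DMSO/no-enzyme controls.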
Active calls of the source: *; ? = inconclusive; . = not tested or not shown; [ ] = remark or other dose. Unless noted, the call rests on the fitted dose curve; in most records, active means well fitted curve in the direction sought with a large enough effect; inconclusive means small, poorly fitted or top-dose-only effect, or another doubt; inactive means no such curve, though single readings can be large; an effect the other way counts as inactive or inconclusive. Potency means the concentration at half of the fitted maximal effect.

SMILES	DT40 TDP1 CPT	TDP1 inh	TDP1 cell noCPT	ClpP mod
COc1ccc(-c2ccc3c(c2)S(=O)(=O)c2cccc(C(=O)N4CCN(c5c(Cl)cncc5Cl)CC4)c2C3=O)cc1OC	5.8µM*	1.5%	5.17µM*	-1.3%
CCn1cc2nc(SCc3cc(C)ccc3C)n(Cc3ccc(C)cc3)c(=O)c2n1	16.4µM*	2.6%	-73.5%	-4.7%
O=C(Nc1ccc(Cl)c(Cl)c1)Nc1cc(S(=O)(=O)N2CCOCC2)ccc1N1CCCC1	?	5.5%	18.4µM*	?
Cc1ccc(CNc2nc3ccccc3n2C)cc1	-24.9%	.	?	-0.2%
COc1ccc(C(=O)N2CCN(c3c(C)cccc3C)CC2)cc1OC	23.1µM*	-1.3%	?	-1.3%
CC1CCC(=C(C#N)c2nc(-c3cc4ccccc4oc3=O)cs2)CC1 (stereo not drawn)	?	0.0%	20.6µM*	3.55µM*
CN(C)C(=O)c1cccc(-c2cnc3c(NC=O)cc(-c4cc(F)c(F)c(F)c4)cn23)c1	?	.	?	-21.6%
CC(C)(C)c1ccc(-c2n[nH]c(=S)n2Cc2ccccc2)cc1	?	.	11.6µM*	.
CCN1CCN(C(=O)NS(=O)(=O)c2ccc(C)cc2)CC1	1.5%	.	3.6%	-0.3%
COc1ccc(CCNC(=O)C2CC(c3cc(C(F)(F)F)cc(C(F)(F)F)c3)=NO2)cc1 (stereo not drawn)	?	1.2%	?	-0.4%
Cn1cc(Br)c(C(=O)N/N=C/c2cc3c(cc2Cl)OCO3)n1	5.6%	-9.6%	0.4%	-20.8%
Nc1nsc2ccccc12	3.26µM*	0.0%	2.24µM*	31.6µM*
COCCCNC(=O)c1ccc2c(c1)nc(C)n2-c1cccc(C)c1	0.0%	10.4%	-27.1%	-3.2%
Cc1nn(C)c2ncc(C(=O)c3cc(F)ccc3O)cc12	?	0.7%	?	0.9%
CC(=O)c1ccc(NC(=O)C(C)n2nc(-c3ccccc3)c3cc(Cl)ccc32)cc1 (stereo not drawn)	?	3.9%	16.4µM*	-12.6%
CCOc1ccccc1C(=O)OCC(=O)Nc1nnc(-c2ccccc2)o1	?	6.4%	16.4µM*	-5.2%
COc1cc(OC)c2ccc(=O)oc2c1C(CCN1CCCC(C)C1)c1ccc(N(C)C)cc1 (stereo not drawn)	20.6µM*	14.4%	?	-3.6%
COc1ccccc1-c1sc2cc3c(cc2c1-c1ccc(OCCN2CCCCC2)cc1)OCO3	16.4µM*	8.1%	11.6µM*	5.1%
Cc1ccc(-c2cc(C(=O)NCCCN3CCOCC3)no2)cc1	?	1.1%	-12.5%	-0.8%
CCc1cccc(NC(=O)Cn2c(=O)n(CC(=O)NCCc3ccccc3)c(=O)c3ccccc32)c1	?	-5.0%	?	6.1%
Cc1cc(NC(=O)CSc2nc(-c3cccs3)nc3ccccc23)no1	2.31µM*	-20.0%	1.84µM*	-23.0%
Cc1ccc(NC(=O)N2CCCC(c3nc(-c4ccc(F)cc4)no3)C2)cc1 (stereo not drawn)	23.1µM*	.	?	-1.1%
O=C(O)[C@H]1CCCN(CCC=C(c2ccccc2)c2ccccc2)C1	.	11.9%[56.1 µM]	.	.
COc1ccc(CCNC(=O)c2cc(=O)c3cc(C)ccc3o2)cc1	23.1µM*	7.1%	13µM*	.
O=C(Nc1ccccc1)N1CC=C(c2ccccc2)CC1	.	9.1%	.	.
SMILES	DT40 TDP1 CPT	TDP1 inh	TDP1 cell noCPT	ClpP mod
Cc1ccc(CNC(=O)CN2C(=O)C3CCCCN3c3ccc(C(=O)N4CCCC4)cc32)cc1 (stereo not drawn)	-7.5%	4.1%	-7.5%	-1.7%
CCc1ccc(CN(C(=O)c2oc3ccccc3c2C)C2CCS(=O)(=O)C2)cc1 (stereo not drawn)	?	.	18.4µM*	0.8%
CCCCCCCCN1CC(Cc2cc3ccccc3c3ccccc23)N(c2ccccc2)c2ccccc2C1=O (stereo not drawn)	?	.	?	3.4%
CC1=C(/C=N/Nc2ccc([N+](=O)[O-])cc2[N+](=O)[O-])C(C)(C)CCC1	?	8.2%	18.4µM*	-2.5%
COc1ccc(C(CNC(=O)c2ccc(S(=O)(=O)Nc3ccc(F)cc3)cc2)N(C)C)cc1 (stereo not drawn)	16.4µM*	7.6%	23.1µM*	.
Cn1cc(C2NC(=O)c3ccccc3N2)c2ccccc21 (stereo not drawn)	1.16µM*	.	1.64µM*	28.2µM*
CN1C[C@@H]2C(c3ccc(C(F)(F)F)cc3)C3(c4ccccc4)CC2(C3)[C@H]1c1ccccc1 (stereo partly drawn)	?	6.9%	16.4µM*	-2.9%
COc1ccc(-c2nnc3n2CCCCC3)cc1OC	-6.8%	2.7%	-6.9%	.
Cc1cccn2c(=O)c(/C=C(\C#N)S(=O)(=O)c3ccccc3)c(Oc3ccc(Cl)cc3)nc12	?	1.8%	18.4µM*	0.9%
CCOC(=O)c1cn(CC(=O)Nc2cccc(Cl)c2)nn1	1.8%	5.8%	2.4%	-2.7%
CS(=O)(=O)N1CCN(CC(=O)NC2CCCCC2)CC1	0.5%	-2.6%	-29.7%	.
O=C(c1ccc2c(c1)OCCO2)N1CCN(c2nc(-c3cccs3)nc3ccccc23)CC1	11.2µM*	0.9%	11.2µM*	?
Cc1ccc(-c2nn(C)c(=O)c3ccccc23)cc1S(=O)(=O)N1CCOCC1	11.2µM*	-7.8%	?	-1.7%
Cc1nc2ccc(NC(=O)c3oc4ccc(F)cc4c3C)cc2s1	-4.7%	-0.3%	8.6%	3.4%
CCN(CC)C(=O)c1sc2c(c1C)c(=O)n(-c1ccc(C)c(C)c1)c(=O)n2Cc1cc(=O)n2ccccc2n1	-15.6%	-1.5%	-12.7%	-27.4%
COc1ccc(/C=C2\Sc3ccc(C(=O)N4CCCC4)cc3N(C)C2=O)cc1OC	6.6%	8.1%	?	.
CCC(C)c1ccc(NC(=S)NC2CCN(Cc3ccccc3)CC2)cc1 (stereo not drawn)	8.2µM*	1.8%	7.31µM*	1.3%
CCOc1ccc(NC(=O)Cn2c(=O)cc(C)c3c(C)nn(C)c32)cc1	20.6µM*	0.6%	8.2µM*	-4.7%
Cc1ccc(C2=NS(=O)(=O)N(C)C(C(=O)Nc3ccc(F)cc3F)=C2)cc1	20.6µM*	.	?	-1.0%
Cc1ccc(SCc2cc(=O)[nH]c(/N=C(\N)Nc3ccccc3Sc3ccccc3)n2)cc1	?	3.0%	29.1µM*	-12.5%
